uPA generation: qHTS for Inhibitors of Cell Surface uPA Generation; 330,000 tested, 0.31% active; Potency, µM (top dose mostly 38.3 µM), inactives show at the highest dose activity change, negative = inhibition, actives largely listed as inhibitors; cell surface uPA generation assay, qHTS; active = well fitted inhibition curve with a large enough effect; inconclusive = small, poorly fitted or top-dose-only effect; inactive = no such curve, though single readings can be large or run the other way; tested in mouse RAW 264.7 cells; also: % is scaled to controls: 0 for no effect and ±100 for the full control effect; nearly all actives have a fitted effect of over 55% in size
FUS yeast rescue: qHTS for Suppressors of FUS Proteinopathy: Primary screen using FUS-linked yeast assay | AID 1347120, 2019 | S. cerevisiae FUS-expressing, growth rescue, OD600, 24 h | 390,000 tested, 0.24% active | Potency, µM (series often up to 76.6 µM), usual class: activators;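 also: plate controls were DMSO vehicle for no effect and reference control for full effect; nearly all actives have a fitted effect of over 55% in size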
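Cultures pregrown in 2.5% raffinose medium are shifted to minimal medium containing 2% galactose to express toxic FUS. Compounds are tested at several concentrations. After 24hr at 30C, growth is quantified at 600 nm absorbance.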
TDP-43 yeast inh: qHTS of TDP-43 Inhibitors | Potency, µM (titrated, usually from 46.1 µM), inactives show at the top dose growth rescue (activation), usual class: activators | TDP-43 expressing yeast growth rescue, BacTiter-Glo, 24 h | 410,000 tested, 1.8% active; also: % of control where 0% means no effect; nearly all actives have a fitted effect of over 50% in size
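In this qHTS, compounds that restore growth of yeast expressing TDP-43 appear as activators. Cells (OD600=0.02, galactose medium, raffinose-pregrown) are incubated with compound 24 hr at 30 deg C and growth is quantified by BacTiter-Glo.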
aSyn rescue: qHTS of alpha-syn Inhibitors | 370,000 tested, 0.14% active | AID 652106, 2013 | Yeast expressing alpha-synuclein, growth rescue, BacTiter-Glo, 24 h | Potency, µM (titrated, usually from 46.1 µM), inactives show top-dose growth rescue (activation), hits mostly activators; also: % of control where 0% means no effect; nearly all actives have a fitted effect of over 65% in size
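Galactose-induced alpha-syn yeast (OD600=0.02, raffinose-pregrown) + pinned cpd, 24 hr, 30 deg C; growth by BacTiter-Glo luminescence. Growth restoration scores as activation.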
Abeta rescue: qHTS for compounds that reverse cellular toxicity of Amyloid beta (A-beta) peptide in yeast: Primary Screen | 410,000 tested, 0.063% active | Potency, µM (highest dose often 46.1 µM), actives largely listed as activators | AID 1347071, 2019 | yeast expressing A-beta42, growth rescue, OD600, 48 h; response scale: 0% DMSO, 100% iron-clioquinol control; also: nearly all actives have a fitted effect of over 55% in size
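Growth rescue measured by 600 nm absorbance after 48 h yeast culture at 30 C with compound. Values normalized between DMSO and an equimolar ferric chloride plus clioquinol control.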
BCR signal inh: qHTS Assay to Find Inhibitors of Chronic Active B-Cell Receptor Signaling; ABC-DLBCL IkBa-CBG/CBR reporter, luminescence ratio, 4 h; Potency, µM (highest dose often 46.1 µM), for the others: at the top dose activity change, negative = inhibition, hits mostly inhibitors; 340,000 tested, 0.05% active; AID 493014, 2011; active = well fitted inhibition curve with a large enough effect in the signal ratio, with a control signal flat, not every such curve was filed as active; inconclusive = small, poorly fitted or top-dose-only effect, or effect the other way, or a change in a side signal; the % refers to the signal ratio;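 also: plate controls were basal doxycycline-induced cells for no effect and cells given 10 µM MG132 for full effect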
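TMD8 ABC-DLBCL cells carrying doxycycline-inducible green luciferase fused to IkappaBalpha plus unfused red luciferase were exposed to compounds (up to 46 uM) for 4 hrs at 37C. Activity came from the overlap-corrected green/red luminescence ratio.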
Numbers without * were called inactive; i = inactive; ? = inconclusive; nt = not tested or not shown; [ ] = dose if it differs, or a comment. Hits are enriched below; roughly 2.3% of the tested compounds scored in any of these assays. Unless noted, calls follow the shape of the dose curve; as a rule, active = well fitted curve in the direction sought with a large enough effect; inconclusive = small, poorly fitted or top-dose-only effect, or another doubt; inactive = no such curve, though single readings can be large; an effect the other way counts as inactive or inconclusive. Potency is read from the fitted curve at half-maximal effect.

SMILES	uPA generation	FUS yeast rescue	TDP-43 yeast inh	aSyn rescue	Abeta rescue	BCR signal inh
O=[N+]([O-])c1ccc(Sc2nc3ccccc3o2)c([N+](=O)[O-])c1	?	i	?	-36%	i	?
C[C@]12CC[C@@H](O)C[C@@H]1CC[C@@H]1[C@@H]2CC[C@]2(C)C(=O)CC[C@@H]12	-1%	i	18µM*	1%	i	-13%
COc1ccc(C(C)=O)cc1Cc1c(O)[nH]c(=S)[nH]c1=O	13%	i	?	2%	i	2%
Cc1ccc(-c2cc(-c3ccccc3)cc(-c3ccccc3)[n+]2-c2ccccc2)cc1	10µM*	i	-1%	-5%	i	?
CC[N+]12CCC(CC1)C(C(O)(c1ccccc1)c1ccccc1)C2 (stereo unspecified)	-8%	i	4%	-4%	i	-1%
O=c1[nH]c2ccccc2n1C1CCN(C(c2cc3ccccc3o2)c2nnnn2Cc2ccccc2)CC1 (stereo unspecified)	nt	8.9µM*	19%	3%	i	nt
C[C@H](CCC(=O)O)[C@H]1CC[C@H]2[C@@H]3[C@H](O)C[C@@H]4C[C@H](O)CC[C@]4(C)[C@H]3CC[C@]12C	6%	?	22µM*	6%	i	?
COc1ccc(S(=O)(=O)Cc2ccc(C(=O)N3CCC4(CC3)OCCO4)o2)cc1	0%	i	2.5µM*	-8%	i	20%
CN1C(=O)C(=Cc2ccccc2Oc2ccc(Cl)c(F)c2)C(=O)N(C)C1=O	0%	i	22µM*	5%	i[9.22 µM]	2%
Nc1cc(N2CCNCC2)c([N+](=O)[O-])cc1Cl	2%	i	21%	-4%	i	-1%
C=CCCC[C@@H]1OC(=O)CNC(=O)C([C@@H](C)CC)NC(=O)[C@@H]2CCCN2C(=O)C([C@@H](C)CC)OC(=O)[C@H](Cc2ccccc2)N(C)C(=O)[C@H](C(C)C)NC(=O)C1(C)C (stereo partly specified)	nt	4µM*	-2%	11%	i	nt
Cc1ccc(S(=O)(=O)Cc2ccc(C(=O)N3CCN(c4cccc(C)c4C)CC3)o2)cc1	0.89µM*	?	22µM*	13%	i	13µM*
O=C(Nc1ccc(Cl)cc1)Nc1ccc(Cl)c(Cl)c1	?	i	23%	-38%	i	?
CC1(C(=O)O)CCCC2(C)c3cc(O)ccc3CCC12 (stereo unspecified)	10%	i	25%	2%	i	nt
COc1ccc(Cl)cc1NC(=O)CN(C)CC(=O)Nc1ccc(Br)cc1	0%	i	22µM*	5%	i	?
CC(C)(C)n1nnnc1C(c1ccnc2ccccc12)N1CCC2(CC1)C(=O)NCN2c1ccccc1 (stereo unspecified)	nt	i	18%	2%	i	nt
COC(=O)C1=C(c2ccc(Cl)c(C(F)(F)F)c2)C[C@@H]2CC[C@H]1N2C(=O)NCCOc1ccc(OC)cc1	?	?	11µM*	?	i	?
O=c1[nH]c2ccccc2n1C1CCN(C(c2cccc3ccccc23)c2nnnn2Cc2ccccc2)CC1 (stereo unspecified)	nt	?	13%	1%	i	nt
COc1ccc(C(=O)C(C)(C)NO)cc1	2%	i	11µM*	?	?	0%
O=C1c2ccccc2-c2cccc3cccc1c23	8.9µM*	i	10%	8%	i	nt
Cn1cc(Br)c(C(=O)Nc2ccc3c(C(F)(F)F)cc(=O)oc3c2)n1	-4%	i	9%	-2%	i	?
